Among the data in PubChem BioAssay AID1259415 (National Center for Advancing Translational Sciences (NCATS), 2018) are activity change, negative = inhibition values, retold here.

Structures are written as SMILES. Out of some 410,000 compounds screened, about 18,000 (4.4%) were called active. Another 7% or so got no clear call; they are omitted. The sample as a whole holds a higher share of actives than the screen did. Unmarked numbers belong to inactive results. Cut-off read from the data, not from the text of the source: active = activity change below about -60%; inconclusive = no clear call, values can overlap the other calls; inactive = above about -39%.
% is set by controls: 0 for no effect and ±100 for the full control effect.

The nature of this assay: qHTS Assay for inhibitors of the human cytomegalovirus (HCMV). The following applies: HFF cells, HCMV-luciferase reporter, 72 h; at 57.5 µM; active compounds read low. The method, boiled down:
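Human foreskin fibroblasts infected with luciferase-reporter HCMV at MOI 1 PFU/cell, compounds at two doses. Luciferase measured 72 h post infection; normalized to buffer-only basal and Salinomycin (10uM) controls.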
Background: qHTS replaces the single test concentration by a dilution series.
With `COCCn1cnnc1SCC(=O)Nc1cccc(S(=O)(=O)N2CCCCC2)c1`, the activity change, negative = inhibition was -23.6%. As to `CCC[C@H]1[C@H](NCC2CCCCC2)CC[C@@]23CCCN2C(=O)CCC[C@@H]13`, the activity change, negative = inhibition was -6.34%. In the case of `COc1ccc(-c2nc3ccccc3c(=O)n2CCc2ccc(O)cc2)cc1`, the activity change, negative = inhibition is -62% (active).

On to `O=C(Cn1cc(SCc2cccc(Cl)c2)c2ccccc21)N1CCCCC1`, for which the activity change, negative = inhibition is 24.5%. In the case of `COc1ccc(C)cc1Nc1n[n+](-c2ccccc2)c(-c2cccc(Cl)c2Cl)s1`, the activity change, negative = inhibition is 8%.

For `CCCC(O)(CCC)C(=O)NN(C(=O)CCl)c1cccc(C)c1`, the activity change, negative = inhibition is -101% (active).

For `CCn1c(=O)c(=O)n(CC)c2cc(S(=O)(=O)N3CCc4ccccc43)ccc21`, the activity change, negative = inhibition is -35.5%. The result for `CN1CCC(CN)(N2CCN(c3ccccc3)CC2)CC1` reads -78.1% (active); that for `Cc1ccc(OCC(=O)OCc2cc(=O)n3nc(C4CC4)sc3n2)cc1C`, -1.4%; that for `Brc1ccc(-c2n(-c3ccccn3)c3ccccc3[n+]2-c2ccccn2)cc1`, -11.9%. Turning to `Fc1ccc(C(Nc2ccc(Cl)c(C(F)(F)F)c2)c2nnc(-c3ccccc3)o2)cc1` (stereo not drawn), the activity change, negative = inhibition was -0.379%. In the case of `CCOC(=O)c1cnc(-n2nc(C)cc2C)nc1NNc1cc(C)nc(-c2ccccc2)n1`, the activity change, negative = inhibition is -1.83%.

As for `CN(Cc1ccccc1)S(=O)(=O)c1ccc(F)c(C(=O)Nc2cccc(Cl)c2Cl)c1`, the activity change, negative = inhibition is 6.47%.

Take `O=C1CSc2ccc(S(=O)(=O)NCc3ccccc3)cc2N1`: the activity change, negative = inhibition is 0%. Consider `CCOC(=O)c1cc2cc(-c3c(C(=O)OCC)oc4cc(O)cc(O)c4c3=O)ccc2o1`, for which the activity change, negative = inhibition is -2.73%. Take `CCNS(=O)(=O)c1ccc(NC(=O)CSc2nc(-c3ccco3)cc(C(F)(F)F)n2)cc1`: the activity change, negative = inhibition is 19.7%. In the case of `CC1COc2ccccc2N1S(=O)(=O)c1ccccc1` (stereo not drawn), the activity change, negative = inhibition is -16.1%. Regarding `CC(C)(C)c1ccc(C(=O)NCC(c2ccc(Cl)cc2)N2CCOCC2)cc1` (stereo not drawn), the activity change, negative = inhibition was -1.98%. For `COc1ccc(Cn2ccnc2SCC(=O)Nc2ccc3c(c2)OCO3)cc1`, the activity change, negative = inhibition was -2.47%.

Take `CC1CCN(C2=NC(=O)/C(=C/c3cn[nH]c3-c3ccccc3)S2)CC1`: the activity change, negative = inhibition is -1.68%. On to `COc1cc2c(cc1OC)C(c1cccc([N+](=O)[O-])c1)=NCC2`, for which the activity change, negative = inhibition was 54.4%. The result for `CC(=O)c1ccc(NC(=O)COc2ccccc2-c2nc(-c3ccccc3)no2)cc1` reads 13.9%. As to `COc1ccc(NC(=O)C2Cc3c(-c4ccc(Cl)cc4)ccnc3O2)cc1` (stereo not drawn), the activity change, negative = inhibition was -3.46%. As for `CCCC(=O)Nc1cc2nn(-c3ccccc3)nc2cc1C`, the activity change, negative = inhibition was 123%. Consider `COc1cc(C(=O)NNC(=O)c2ccc(S(=O)(=O)N3CCCCC3)cc2)cc(OC)c1OC`, for which the activity change, negative = inhibition was 41.5%. Take `CCc1nnc(SCc2nc(-c3cccc(C)c3)oc2C)c2cc3sc(C)cc3n12`: the activity change, negative = inhibition was 22.7%. In the case of `CCc1ccc(CNC(=O)c2cc3c(=O)n(CC)c4ccccc4c3s2)cc1`, the activity change, negative = inhibition was -16.1%. To `CCC(=O)N1c2ccccc2CC1C(=O)N1CCN(c2ccccc2F)CC1` (stereo not drawn) belongs 3.71%; to `Cc1cc(C)c2nc(SCC(=O)N(C)C3CCS(=O)(=O)C3)cc(C)c2c1` (stereo not drawn), 25.8%. `Fc1ccccc1Oc1ncnc2c1oc1ccccc12`: the activity change, negative = inhibition was -3.15%. The result for `COc1ccc2[nH]c3c(C)c4cc[n+](C)cc4c(C)c3c2c1` reads -97.6% (active); that for `CCOC(=O)C1CCN(C(=O)CSc2c3c(nc4ccc(Cl)cc24)CCCC3)CC1`, 92.3%; that for `COc1cccc(NC(=O)C(=O)NCC(c2ccc3c(c2)OCO3)N2CCN(C)CC2)c1` (stereo not drawn), 44%. Take `CCOc1ccc(N(Cc2ccccc2)C(=O)c2nc(SCC)ncc2Cl)cc1`: the activity change, negative = inhibition is -68.2% (active). As to `COc1cccc(CNCCSc2nnnn2C)c1OCc1ccccc1Cl`, the activity change, negative = inhibition was -75.4% (active). Turning to `COc1ccc2c(c1)c(N1CCCC1=O)c(C(=O)Nc1ccc(OC)c(Cl)c1)n2C`, the activity change, negative = inhibition is -18.9%. To `CCOc1cc(NC(=O)c2ccccc2C(=O)O)c(OCC)cc1NC(=O)c1ccccc1F` belongs -3.32%. The result for `CCN1N=C(c2ccccc2)CCC1=O` reads -24.2%; that for `CCOC(=O)c1c(-c2ccc(C)cc2C)csc1NC(=O)CSc1nnnn1C`, -95.4% (active). As to `C=CCn1c(C)cc(C2=NNC(=NCC)SC2)c1C`, the activity change, negative = inhibition was -99.5% (active). For `COc1ccccc1C(c1nnnn1C(C)(C)C)N1CCN(Cc2ccccc2)CC1` (stereo not drawn), the activity change, negative = inhibition is -19.3%. The result for `Cn1cc(S(=O)(=O)N2CCCCCC2)cc1C(=O)N1CCN(c2ccc(F)cc2)CC1` reads -13.3%; that for `COc1ccccc1N(C)S(=O)(=O)c1ccc(Cl)c(C(=O)Nc2ccncc2)c1`, -67.6% (active). As to `CCOC(=O)c1cccc(NS(=O)(=O)c2cc(-c3cnc(C)o3)ccc2OC)c1`, the activity change, negative = inhibition was -8.81%. Regarding `COc1ccc(Cn2ccc3nc(C)c(C(=O)Nc4ccc(C)c(F)c4)cc3c2=O)cc1`, the activity change, negative = inhibition was 0.318%. The result for `O=c1oc(-c2ccco2)nc2sc3c(c12)CCCCC3` reads 69%; that for `COc1ccccc1CN1CCC(CNC(=O)c2cnn(-c3ccccc3Cl)c2C2CCN(C(=O)OC(C)(C)C)CC2)CC1`, -7.53%; that for `CC(C)CC(=O)NCC(c1ccc2c(c1)OCO2)N1CCN(c2ccc(F)cc2)CC1` (stereo not drawn), 1.29%. As to `CC(Sc1cccc[n+]1[O-])C(=O)Nc1cccc(S(=O)(=O)N2CCOCC2)c1` (stereo not drawn), the activity change, negative = inhibition was 28.7%. The result for `COc1ccc(N2CCN(S(=O)(=O)c3cc(Br)cnc3N)CC2)cc1` reads 19.7%. For the compound `C=CCOC(=O)C1=C(C)NC(C)=C(C(=O)OCC=C)C1c1cccs1`, the activity change, negative = inhibition is -12.1%. As to `c1coc(CNc2ncnc3ccccc23)c1`, the activity change, negative = inhibition was -64.6% (active).

In the case of `CC(Sc1nnc2c(n1)C1CCC2(C)C1(C)C)C(=O)Nc1ccccc1` (stereo not drawn), the activity change, negative = inhibition is -60.9% (active). On to `C/C(=N/NC(=O)CSc1ccccn1)c1ccc([N+](=O)[O-])cc1`, for which the activity change, negative = inhibition was 21.4%. The result for `CCOC(=O)CNC(=O)c1cc2c(=O)n3cccc(C)c3nc2s1` reads 9.74%. With `O=C(c1[nH]ncc1-c1ccc(Cl)cc1)C1CO1` (stereo not drawn), the activity change, negative = inhibition was -78.7% (active).

On to `O=C(NCc1ccccc1)C1CCN(S(=O)(=O)c2ccc3[nH]c(=O)ccc3c2)CC1`, for which the activity change, negative = inhibition is 23%. To `COc1ccc(-n2ccnc(NCCc3ccc(Cl)cc3)c2=O)cc1OC` belongs -27.6%; to `COc1ccc(C(CNC(=O)c2cc(S(=O)(=O)Nc3cccc(C)c3)ccc2C)N2CCCC2)cc1` (stereo not drawn), -30.6%. On to `COC(=O)c1ccc(NC(=O)CSc2n[nH]c(-c3ccccc3)n2)cc1`, for which the activity change, negative = inhibition was 16.1%. For `CC(C)Cn1c(=O)c2ccccc2n2c(-c3cccc(Cl)c3)nnc12`, the activity change, negative = inhibition is 2.19%. As to `CCOc1ccc(C(CC(=O)O)n2cnnn2)cc1OC` (stereo not drawn), the activity change, negative = inhibition was -29.4%. With `CCCOc1cccc(C(=O)NCCCNC(=O)c2cccnc2)c1`, the activity change, negative = inhibition was -8.85%.

`COc1ccc(CCN2CC(C(=O)OCC(=O)NCc3ccccc3Cl)CC2=O)cc1OC` (stereo not drawn): the activity change, negative = inhibition is 16.6%. Regarding `COc1ccc(NC(=O)C2CCCN(S(=O)(=O)c3cccc4nonc34)C2)cc1Cl` (stereo not drawn), the activity change, negative = inhibition is -11.9%.

As for `Cc1nc(NC(=O)C2CCCCC2)sc1C`, the activity change, negative = inhibition was 62.5%. For `O=C(COc1ccc(Cl)cc1)N(Cc1ccco1)Cc1ccco1`, the activity change, negative = inhibition was -22.5%. The result for `Cc1cccc(-n2ncc(C(=O)N3CCC(C)CC3)c2C2CCN(C(=O)OC(C)(C)C)CC2)c1` reads 0%; that for `CCCCNS(=O)(=O)CCNCc1ccccc1OC`, -20.1%.

With `CCS(=O)(=O)c1nc(S(=O)(=O)c2ccc(C)cc2)c(NCc2ccc(Cl)cc2)s1`, the activity change, negative = inhibition was -5.88%.

For `CCOC(=O)c1ccc(-c2ccc(/C=C(\C#N)C(=O)Nc3ccc(OCC)cc3)o2)cc1`, the activity change, negative = inhibition was 4.93%. Regarding `Cc1ccn2c(Nc3ccc4c(c3)OCCO4)c(-c3ccc(C)s3)nc2c1`, the activity change, negative = inhibition is 10.7%. To `O=C(CCN1CCc2ccccc2C(O)(c2ccccc2)C1)c1ccc2c(c1)OCCO2` (stereo not drawn) belongs 25.7%; to `Cc1c(C(=O)Nc2cccc(Cl)c2)oc2ccc(S(=O)(=O)N3CCOCC3)cc12`, 4.49%.

With `O=C(Cn1c(=O)n(Cc2cccs2)c(=O)c2cccnc21)Nc1ccc(F)cc1`, the activity change, negative = inhibition is -5.11%. Consider `O=Cc1c(N2CCN(c3cccc(Cl)c3)CC2)nc2ccccn2c1=O`, for which the activity change, negative = inhibition is -31.6%. Turning to `COc1ccc(/C=C(\C#N)C(=O)OCC(=O)N(C)C2CCS(=O)(=O)C2)cc1` (stereo not drawn), the activity change, negative = inhibition was -87.3% (active). As for `CN(C)CC1Oc2ccccc2OC1(O)c1ccccc1` (stereo not drawn), the activity change, negative = inhibition was -104% (active).

Turning to `CCN(C(=O)CSc1nc(N)cc(=O)[nH]1)C1CCS(=O)(=O)C1` (stereo not drawn), the activity change, negative = inhibition was -1.32%. Take `COc1ccc(SCc2cc(=O)c3ccc(C)c(C)c3[nH]2)cc1`: the activity change, negative = inhibition was -8.87%. Consider `O=C(CSc1nccn1C1CCCC1)Nc1cc(C(F)(F)F)ccc1Cl`, for which the activity change, negative = inhibition was -87.5% (active). On to `CCN(CC)c1nn2c(=O)c(C(=O)NCCc3ccccc3)cnc2s1`, for which the activity change, negative = inhibition is 3.6%. To `O=C1/C(=C/c2cccs2)SC(=S)N1C1CCS(=O)(=O)C1` (stereo not drawn) belongs -80.8% (active); to `COc1ccc2nc3n(c(=O)c2c1)-c1ccc(Cl)cc1C(=O)NC3Cc1ccccc1` (stereo not drawn), -25.7%; to `CCOC(=O)c1c(NC(=O)c2cc(CC)on2)sc(C(C)=O)c1C`, 0.462%. In the case of `COc1ccc(-c2nn(CC(=O)NC3CCCC3)c3c2cnc2ccc(F)cc23)cc1`, the activity change, negative = inhibition is 35.7%. Consider `O=c1n(Cc2cccc(C(F)(F)F)c2)c2ccccc2c2nc(-c3ccccc3)nn12`, for which the activity change, negative = inhibition is 26.8%.

For `Cc1ccc(-c2nc(Cn3c(=O)cc(-c4ccccc4)c4c(C)nn(C)c43)c(C)o2)cc1`, the activity change, negative = inhibition is -9.59%.
